BAZ2B inh – blocks human BAZ2B. AlphaScreen BAZ2B-H3K14Ac peptide displacement. Potency, µM (top dose mostly 114 µM), for the others: at the top dose activity change, negative = inhibition, most hits filed as inhibitors. actives 4.4% (n = 360,000); also: % is scaled to controls: 0 for no effect and ±100 for the full control effect; nearly all actives have a fitted effect of over 60% in size
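Protein-peptide AlphaScreen: BAZ2B 50 nM, b-H3K14Ac 50 nM, 1x PBS pH 7.4 + 0.01% Tween-20. Preincubation 30 min RT; cpd 30 min RT (top 110 uM); beads 20 min RT, light-protected.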
JMJD2A Tudor – JMJD2A Tudor domain (human) inhibition | AlphaScreen JMJD2A-Tudor / H3K4me3 peptide binding | Potency, µM (titrated, usually from 114 µM), without a hit: at the highest dose activity change, negative = inhibition, most hits filed as inhibitors | actives 4.4% (n = 390,000) | AID 504339; also: % is scaled to controls: 0 for no effect and ±100 for the full control effect; nearly all actives have a fitted effect of over 50% in size
Target sequence (O75164 whole entry, looked up, the tested form may be a part): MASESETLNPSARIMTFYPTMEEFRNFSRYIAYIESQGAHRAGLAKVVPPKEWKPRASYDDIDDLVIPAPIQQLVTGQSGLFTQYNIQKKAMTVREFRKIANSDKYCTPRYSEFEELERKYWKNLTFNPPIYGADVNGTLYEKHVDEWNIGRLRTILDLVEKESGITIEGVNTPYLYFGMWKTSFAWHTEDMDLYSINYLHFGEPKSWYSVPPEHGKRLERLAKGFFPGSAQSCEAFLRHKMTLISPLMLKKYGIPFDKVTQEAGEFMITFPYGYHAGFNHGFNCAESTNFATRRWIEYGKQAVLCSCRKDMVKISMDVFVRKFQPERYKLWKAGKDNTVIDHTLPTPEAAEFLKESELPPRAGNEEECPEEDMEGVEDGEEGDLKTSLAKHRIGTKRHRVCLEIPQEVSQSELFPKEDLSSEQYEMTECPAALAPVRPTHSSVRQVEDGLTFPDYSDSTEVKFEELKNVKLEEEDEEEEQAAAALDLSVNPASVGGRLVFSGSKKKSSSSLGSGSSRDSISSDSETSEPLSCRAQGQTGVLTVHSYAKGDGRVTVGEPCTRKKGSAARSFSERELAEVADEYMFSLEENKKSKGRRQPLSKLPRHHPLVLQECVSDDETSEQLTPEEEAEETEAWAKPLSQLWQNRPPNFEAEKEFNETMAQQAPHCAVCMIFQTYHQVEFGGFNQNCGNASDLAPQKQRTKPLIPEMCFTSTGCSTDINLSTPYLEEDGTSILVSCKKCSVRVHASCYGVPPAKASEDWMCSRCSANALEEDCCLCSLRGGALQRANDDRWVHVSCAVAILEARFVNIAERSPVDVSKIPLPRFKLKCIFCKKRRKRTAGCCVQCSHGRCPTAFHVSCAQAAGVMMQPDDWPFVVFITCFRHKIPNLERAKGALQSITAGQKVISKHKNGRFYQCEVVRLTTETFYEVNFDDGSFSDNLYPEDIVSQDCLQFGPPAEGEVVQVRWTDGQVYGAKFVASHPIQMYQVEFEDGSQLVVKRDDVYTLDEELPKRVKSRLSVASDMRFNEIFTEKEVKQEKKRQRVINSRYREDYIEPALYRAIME
HP1b chromo inh – inhibitors of HP1-beta chromodomain binding to methylated histone tails. AlphaScreen HP1-beta / biotin-H3K9me3 peptide binding. P83916. Potency, µM (top dose mostly 114 µM), inactives show at the highest dose activity change, negative = inhibition, actives largely listed as inhibitors. actives 0.56% (n = 390,000); also: nearly all actives have a fitted effect of over 70% in size
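HP1-beta protein (50 nM final) preincubated 30 min at room temperature with biotinylated H3(1-18)K9me3 peptide (50 nM) in PBS pH 7.4, 0.01% Tween-20, then compound added for 30 min. AlphaScreen streptavidin donor/nickel chelate acceptor beads (10 ug/mL final), 30 min dark, luminescence read.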
Sfp inh – Sfp phosphopantetheinyl transferase inhibition; actives 3.5% (n = 310,000); Q9F4F7; Potency, µM, inactives show largest response in the series, negative = inhibition, actives largely listed as inhibitors; Biochemical Sfp PPTase activity, qHTS;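 also: the enzyme is Sfp with the accession as filed and its product quenches rhodamine fluorescence; 0% = enzyme reaction without inhibitor and -100% = no enzyme wells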
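After 15 min at room temperature with compound, 15 nM Sfp received 5 uM rhodamine-CoA plus 12.5 uM BHQ-2-ybbR (50 mM Hepes pH 7.6, 10 mM MgCl2). Rate came from the fluorescence difference over 30 min, ex 525/em 598 nm.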
G9a inh – G9a (human) methyltransferase inhibition; Q96KQ7; G9a H3K9 monomethylation, AlphaScreen, 2 h; Potency, µM (series often up to 102 µM), for inactives: at the top dose activity, negative = inhibition, actives largely listed as inhibitors; actives 8.8% (n = 350,000); AID 504332; also: % is scaled to controls: 0 for no effect and ±100 for the full control effect; nearly all actives have a fitted effect of over 75% in size
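Step 1: enzyme (final 20 nM) with compound, 15 min RT. Step 2: substrate peptide 500 nM and SAM 20 uM, 2 h RT. Step 3: anti-H3K9me1 antibody and AlphaScreen beads, 10 min, then plate read.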
Numbers without * were called inactive; [ ] = dose if it differs, or a comment. The list is not random: actives were taken first. Their share in the collection is about 12%. Calls follow the shape of the dose curve; as a rule, active = well fitted curve in the direction sought with a large enough effect; inconclusive = small, poorly fitted or top-dose-only effect, or another doubt; inactive = no such curve, though single readings can be large; an effect the other way counts as inactive or inconclusive. Potency is read from the fitted curve at half-maximal effect.

`COCCCNc1nc2ccccc2nc1NS(=O)(=O)c1cccc(Cl)c1` gave BAZ2B inh 2.0%, JMJD2A Tudor 2.1%, HP1b chromo inh 47.5%, Sfp inh 23.9% and G9a inh 7.4%[12.7 µM].
For Nc1ccc2c(c1Cl)C(=O)c1ccc(N)c(Cl)c1C2=O the results were BAZ2B inh 56.2µM*, JMJD2A Tudor 56.2µM*, HP1b chromo inh 15.5%, Sfp inh -11.2% and G9a inh 25.1µM*.
Screening COc1ccc(Cl)cc1NC(=S)NCCc1c[nH]c2ccccc12 returned BAZ2B inh 39.8µM*, JMJD2A Tudor 50.1µM*, HP1b chromo inh -22.9%, Sfp inh 18.4% and G9a inh inconclusive.
For Cc1ccc(-n2nnnc2SCC(=O)Nc2sc(C)c(C)c2C#N)cc1C the results were BAZ2B inh 7.4%, JMJD2A Tudor -15.7%, HP1b chromo inh 21.6%, Sfp inh -18.1% and G9a inh -34.0%[59 µM].
Screening CC(=O)N(C1=C(N2CCOCC2)C(=O)c2ccccc2C1=O)c1ccc(C(=O)O)cc1 returned BAZ2B inh -37.4%, JMJD2A Tudor -20.4%, HP1b chromo inh 37.3%, Sfp inh -11.9% and G9a inh 39.8µM*.
CCOC(=O)c1oc2cccc(O)c2c1C was read as BAZ2B inh 7.2%, JMJD2A Tudor -3.6%, HP1b chromo inh -8.2%, Sfp inh -2.8% and G9a inh -40.9%[2.33 µM].
Cc1ccnc(NC(c2cc(C)ccc2O)c2ccc3cccnc3c2O)c1 (stereo unspecified) was read as BAZ2B inh 22.4µM*, JMJD2A Tudor 28.2µM*, HP1b chromo inh 7.0% and G9a inh 10µM*.
Cc1cc(OCC(=O)N2CCC(c3nc4ccccc4s3)CC2)ccc1Cl was read as BAZ2B inh 10.5%, JMJD2A Tudor -12.9%, HP1b chromo inh 20.7% and G9a inh 3.1%[59 µM].
COc1ccc(CNC(=O)COC(=O)/C=C/c2ccco2)cc1 was read as BAZ2B inh inconclusive, JMJD2A Tudor -8.6%, HP1b chromo inh 2.2%, Sfp inh inconclusive and G9a inh 56.2µM*.
NNC(=O)c1cc(O)c(O)c(O)c1 was read as BAZ2B inh 17.8µM*, JMJD2A Tudor 1.78µM*, HP1b chromo inh 44.7µM*, Sfp inh 31.6µM* and G9a inh 8.91µM*.
Screening CC(=O)c1cccc(S(=O)(=O)N2CCC(C(=O)O)(c3ccccc3)CC2)c1 returned BAZ2B inh -13.0%, JMJD2A Tudor -8.3%, HP1b chromo inh 40.6%, Sfp inh 19.6% and G9a inh -0.7%.
For CCC(CC)c1nnc(NC(=O)CS(=O)(=O)c2ccccc2)s1 the results were BAZ2B inh -0.3%, JMJD2A Tudor -4.1%, HP1b chromo inh -37.7%, Sfp inh 50.1µM* and G9a inh 10µM*.
`COc1cc2c(cc1OC)-c1cc(Nc3ccc(F)cc3)nc(=O)n1CC2` gave BAZ2B inh 1.2%, JMJD2A Tudor -10.1%, HP1b chromo inh 38.9%, Sfp inh -8.4% and G9a inh 23.8%.
Screening O=C(Nc1ccc(N2CCCCC2)cc1)c1ccccc1 returned BAZ2B inh -23.8%, JMJD2A Tudor -27.7%, HP1b chromo inh 1.7%, Sfp inh -1.2% and G9a inh inconclusive.
COc1ccc(Nc2nnc(SC(C(=O)Nc3ccc(OC)c(Cl)c3)c3ccccc3)s2)cc1 (stereo unspecified) was read as BAZ2B inh -14.1%, JMJD2A Tudor -18.5%, HP1b chromo inh 0.8%, Sfp inh -2.9% and G9a inh 20µM*.
Screening CC1(c2ccc3c(c2)OCCO3)NC(=O)N(CC(=O)Nc2ccccc2F)C1=O (stereo unspecified) returned BAZ2B inh -25.1%, JMJD2A Tudor -11.6%, HP1b chromo inh 28.9% and G9a inh -31.3%.
For NC(=O)[C@@H]1CCCNc2c(I)cc([N+](=O)[O-])cc2C(=O)N[C@@H](CCC(=O)O)C(=O)N[C@@H](CO)C(=O)N1 the results were BAZ2B inh -5.0%, JMJD2A Tudor -5.6%, HP1b chromo inh 39.5%, Sfp inh 9.7% and G9a inh 35.5µM*.
Screening CCn1c(SCC(=O)N/N=C/c2ccccc2OCC(=O)O)nnc1-c1ccc(OC)cc1 returned BAZ2B inh 56.2µM*, JMJD2A Tudor -17.6%, HP1b chromo inh -6.9%, Sfp inh -1.9% and G9a inh -22.6%.
CCC(Nc1ccc(-c2nc(-c3ccccn3)no2)cc1[N+](=O)[O-])c1ccccc1 (stereo unspecified) was read as BAZ2B inh -3.2%, JMJD2A Tudor -23.8%, HP1b chromo inh 18.5% and G9a inh -8.5%[59 µM].
For CCNc1nc(NCC)n2c(SC(C(=O)Nc3cc(C)ccc3OC)c3ccccc3)nnc2n1 (stereo unspecified) the results were BAZ2B inh -11.4%, JMJD2A Tudor -19.3%, HP1b chromo inh 21.5%, Sfp inh 50.1µM* and G9a inh inconclusive.
`CN(C)Cc1nc2ccccc2c(=O)n1Cc1nc(-c2cccc([N+](=O)[O-])c2)cs1` gave BAZ2B inh -35.9%, JMJD2A Tudor inconclusive, HP1b chromo inh inconclusive, Sfp inh 3.0% and G9a inh inconclusive.
Screening CCC(=O)c1ccc(OCC(=O)NCC2(N3CCCCC3)CCCCC2)cc1 returned BAZ2B inh -3.9%, JMJD2A Tudor -3.6%, HP1b chromo inh 58.3%, Sfp inh -0.9% and G9a inh 12.6%[59 µM].
Screening CCOC(=O)c1ccc(N2C(=O)c3n[nH]c(C)c3C2c2ccc(C(C)C)cc2)cc1 (stereo unspecified) returned JMJD2A Tudor -8.0%, HP1b chromo inh 39.5% and G9a inh 4.5%[59 µM].
CCOC(=O)c1c(NC(=S)Nc2ccc(Cl)cc2)sc2c1CCN(C)C2 was read as BAZ2B inh inconclusive, JMJD2A Tudor inconclusive, HP1b chromo inh -17.3%, Sfp inh inconclusive and G9a inh inconclusive.
`COc1ccc(-n2c(=O)c3c4c(sc3n(CC(=O)Nc3cc(C)[nH]n3)c2=O)CCC4)c(OC)c1` gave JMJD2A Tudor 89.1µM*, HP1b chromo inh 0.7%, Sfp inh -1.1% and G9a inh inconclusive.
For CCOC(=O)c1cnc(SC2CCc3ccccc3C2=O)nc1N (stereo unspecified) the results were BAZ2B inh -2.6%, JMJD2A Tudor -19.8%[57.1 µM], HP1b chromo inh -11.4%, Sfp inh 56.2µM* and G9a inh 35.5µM*.

High-throughput results deposited in PubChem by National Center for Advancing Translational Sciences (NCATS).
